Measurements: PubChem BioAssay (NCATS)
Results filed as inconclusive are left out. Entries that show only a call come without a potency. Values without a mark were called inactive. Calls of active or inactive are those of the source. The call rests on the fitted dose curve; in most records, active means well fitted inhibition curve with a large enough effect; inconclusive means small, poorly fitted or top-dose-only effect; inactive means flat fitted curve, though single readings scatter.

Experiment: P-glycoprotein substrates identified in KB-8-5-11 adenocarcinoma cell line, qHTS therapeutic library screen (AID 1346987); further: nearly all actives have a fitted effect of over 65% in size
Conditions: KB-8-5-11 (P-gp overexpressing) viability, CellTiter-Glo, 72 h; series mostly up to 44.5 µM
Outline: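 Compounds are pinned in dose-response onto KB-8-5-11 cells (500 cells/well, colchicine-free medium) and left 72 h at 37 degree C. CellTiter-Glo luminescence then yields AC50 values.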
Potency means the concentration at half of the fitted maximal effect.

Row | SMILES | Potency | activity change, negative = cytotoxicity | outcome
1 | CC(C)C1(O[C@@H]2O[C@H](CO)[C@@H](O)[C@H](O)[C@H]2O)CC=C(CO)CC1 (some centres undefined) | inactive | – | –
2 | CC(=O)OCC(=O)[C@@]12OC3(CCCC3)O[C@@H]1C[C@H]1[C@@H]3CCC4=CC(=O)C=C[C@]4(C)[C@@]3(F)[C@@H](O)C[C@@]12C | inactive | – | –
3 | C[C@@H]1C(=O)O[C@H]2[C@H]1CC[C@@]1(C)C(=O)C=C[C@](C)(O)[C@H]21 | inactive | – | –
4 | C[C@@H]1CCC2C(C)(C)[C@H](O)CC[C@]2(C)[C@@]12Cc1c(O)cc3c(c1O2)CN(CCO)C3=O (some centres undefined) | inactive | – | –
5 | O=C(O)c1cc(O[C@@H]2O[C@H](CO[C@@H]3OC[C@@H](O)[C@H](O)[C@H]3O)[C@@H](O)[C@H](O)[C@H]2O)c2ccccc2c1O | inactive | – | –
6 | C=C1C(=O)OC2CC(C)=C(C(C)CCCO[C@@H]3O[C@H](CO)[C@@H](O)[C@H](O)[C@H]3O)C(O)C12 (some centres undefined) | inactive | – | –
7 | C#CCOc1ccc2c(C)cc(=O)oc2c1 | inactive | – | –
8 | CC(=O)OC[C@@]12[C@H](O)C[C@]3(C)C(=CCC4[C@@]5(C)CC[C@H](O[C@@H]6O[C@H](C(=O)O)[C@@H](O[C@@H]7O[C@H](CO)[C@@H](O)[C@H](O)[C@H]7O)[C@H](O)[C@H]6O[C@@H]6O[C@H](CO)[C@@H](O)[C@H](O)[C@H]6O)[C@](C)(CO)C5CC[C@]43C)[C@@H]1CC(C)(C)[C@@H](OC(C)=O)[C@@H]2O (some centres undefined) | – | 4.33% [at 9.29 µM] | –
9 | NCc1c[nH]c(=S)n1C1CCc2c(F)cc(F)cc2C1 (centres undefined) | inactive | – | –
10 | C[C@@H]1O[C@@H](O[C@H]2[C@H](O)[C@@H](C(=O)O)O[C@@H](O[C@H]3CC[C@@]4(C)C(CC[C@]5(C)C4CC=C4C6CC(C)(C)CC[C@]6(C(=O)O)CC[C@]45C)C3(C)C)[C@@H]2O[C@@H]2O[C@H](CO)[C@@H](O)[C@H](O)[C@H]2O)[C@H](O)[C@H](O)[C@H]1O (some centres undefined) | – | – | inactive [at 9.29 µM]
11 | COc1cccc2c1CCC[C@H]2CN(C)CCc1ccc2ccoc2c1 | inactive | – | –
12 | C=C1CC[C@@H]2[C@](C)(CC[C@H](O)[C@@]2(C)CCC=C(C)C)[C@@H]1Cc1c[nH]c2ccccc12 | inactive | – | –
13 | C=C[C@H]1[C@H](O[C@@H]2O[C@H](CO)[C@@H](O)[C@H](O)[C@H]2O)OC=C2C(=O)OCC[C@]21O | inactive | – | –
14 | CCCCC(CC)COC(=O)CC(C(=O)OCC(CC)CCCC)S(=O)(=O)O (centres undefined) | inactive | – | –
15 | CCOC(=O)c1ccc(N(C)c2csc(-c3ccccc3)n2)cc1 | inactive | – | –
16 | CC(=O)OC1C(O)C(C)=C(CCC(C)CC(=O)O)C2(C)CCCC(C)(C)C12 (centres undefined) | inactive | – | –
17 | CC(Oc1ccccc1)C(=O)N[C@@H]1C(=O)N2[C@@H]1SC(C)(C)[C@@H]2C(=O)O (some centres undefined) | inactive | – | –
18 | COC(=O)[C@H]1[C@H]2C[C@@H]3c4[nH]c5ccccc5c4CCN3C[C@H]2C[C@@H](OC(=O)c2cc(OC)c(OC)c(OC)c2)[C@@H]1OC | 4.11 µM (active) | – | –
19 | CCCC(N[C@@H](C)C(=O)N1[C@H](C(=O)O)C[C@@H]2CCCC[C@@H]21)C(=O)OCC (some centres undefined) | inactive | – | –
20 | C[C@@H]1C[C@H](O)/C=C/[C@H](O)[C@@H](O)CC(=O)O1 | inactive | – | –

Row | SMILES | Potency | activity change, negative = cytotoxicity | outcome
21 | CC(C)C(=O)O[C@@H]1[C@@H](O)[C@@H](O[C@H]2O[C@H](CO)[C@@H](O)[C@H](O)[C@H]2O)O[C@H](CO)[C@H]1O | inactive | – | –
22 | C1CCN2CC3C[C@@H](CN4CCCC[C@@H]34)[C@H]2C1 | inactive | – | –
23 | CC1(C)CCC[C@@]2(C)[C@H]1[C@H](O)C=C1COC(=O)[C@@]12O | inactive | – | –
24 | COC1C=C([C@@H]2CC=C3[C@@]4(C)C(CC[C@]32C)[C@@]2(C)C=CC(=O)C(C)(C)C2C[C@H]4OC(C)=O)C(=O)O1 (some centres undefined) | inactive | – | –
25 | C/C1=C2N=C(/C=C3N=C(/C(C)=C4\[N-][C@@](C)([C@@H]5N=C1[C@](C)(CCC(=O)NCC(C)OP(=O)(O)O[C@H]1[C@@H](O)[C@@H](n6cnc7cc(C)c(C)cc76)O[C@@H]1CO)[C@H]5CC(N)=O)[C@@](C)(CC(N)=O)[C@@H]4CCC(N)=O)[C@@](C)(CC(N)=O)[C@@H]\3CCC(N)=O)C(C)(C)[C@@H]/2CCC(N)=O.CC(=O)O.[Co] (some centres undefined) | inactive | – | –
26 | COc1cc(C)c(C(=O)O[C@H]2[C@@H](O)[C@H](n3ccc(=O)[nH]c3=O)O[C@@H]2CO)c(OC)c1 | inactive | – | –
27 | C=C1CCC2C(C)(CO[C@@H]3O[C@H](CO)[C@@H](O)[C@H](O)[C@H]3O)C(O)CCC2(C)C1C(=O)CC1=CCOC1=O (some centres undefined) | inactive | – | –
28 | CC1(C)CC[C@]2(C(=O)O)CC[C@]3(C)C(=CCC4[C@@]5(C)C[C@H](O)[C@H](O[C@@H]6OC[C@H](O)[C@H](O)[C@H]6O)[C@@](C)(CO)C5CC[C@]43C)[C@@H]2C1 (some centres undefined) | inactive | – | –
29 | CC1(C)CC2C(O)C3=C(CC(C)(O)C2C1)C(=O)OC3O (centres undefined) | inactive | – | –
30 | CC(=O)O[C@@H]1[C@H](O[C@@H]2O[C@H](CO)[C@@H](O)[C@H](O)[C@H]2O)[C@@H](O[C@@H]2O[C@@H](C)[C@H](O)[C@@H](O[C@@H]3O[C@H](CO)[C@@H](O)[C@H](O)[C@H]3O)[C@H]2O)[C@H](OC(=O)C23CCC4(C)C(=CCC5C6(C)CC(O)C(O[C@@H]7O[C@H](C(=O)O)[C@@H](O)[C@H](O)[C@H]7O)C(C)(C(=O)O)C6CCC54C)C2CC(C)(C)CC3O)O[C@@H]1C (some centres undefined) | – | – | inactive [at 9.29 µM]
31 | N[C@H](C(=O)O)[C@@H]1CC(Cl)=NO1 | 4.11 µM (active) | – | –
32 | C[C@@H]1C/C=C/C=C\C=C\C=C\[C@H](O[C@@H]2O[C@H](C)[C@@H](O)[C@H](N)[C@@H]2O)C[C@@H]2O[C@](O)(C[C@@H](O)C[C@H]3O[C@@H]3/C=C/C(=O)O1)C[C@H](O)[C@H]2C(=O)O | inactive | – | –
33 | O=c1c2cccnc2n(-c2cccc([N+](=O)[O-])c2)c(=O)n1Cc1ccncc1 | inactive | – | –
34 | CC1=CC[C@]2(C(=O)O[C@@H]3O[C@H](CO[C@@H]4O[C@H](CO)[C@@H](O[C@@H]5O[C@@H](C)[C@H](O)[C@@H](O)[C@H]5O)[C@H](O)[C@H]4O)[C@@H](O)[C@H](O)[C@H]3O)CC[C@]3(C)C(CCC4[C@@]5(C)C[C@@H](O)[C@H](O)[C@@](C)(CO)C5CC[C@]43C)C2C1C (some centres undefined) | – | 8.32% [at 9.29 µM] | –
35 | CC/C=C\C[C@H]1C(=O)C=C[C@@H]1CCCCCCCC(=O)O | inactive | – | –
36 | CCCCCCCCCCCCCC[n+]1ccc(C)cc1 | inactive | – | –
37 | C=CC(C)(O)CC/C=C(\C)C(=O)OCC1OC(OC2CCC3(C)C(CCC4(C)C3CC=C3C5CC(C)(C)C(O)CC5(C(=O)O)CCC34C)C2(C)C)C(O)C(OC2OC(CO)C(O)C(OC3OC(CO)C(O)C(OC4OC(COC5OC(CO)C(O)C(O)C5O)C(O)C(O)C4O)C3O)C2O)C1O (centres undefined) | – | 5.27% [at 9.29 µM] | –
38 | CC1CCC2C(C)(C)C(O)CCC2(C)C12Cc1c(O)cc3c(c1O2)C(N)=NC3 (centres undefined) | inactive | – | –
39 | COC(=O)CC[C@@H](C)[C@H]1CC[C@H]2[C@@H]3CC(=O)[C@H]4C[C@H](OC(C)=O)CC[C@]4(C)[C@H]3CC[C@]12C | inactive | – | –
